Calls of active or inactive are those of the source.
Legend:
[1] = test system: Plasmodium falciparum Sir2 (PF13_0152, Sir2A); assay: Plasmodium falciparum Sir2A binding compounds – biochemical, small-molecule microarray, 635 nm fluorescence, primary screen (AID 1098); details: fluorescence 635 nm, higher = more signal;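 also: score merges spot fluorescence intensity with its signal-to-noise ratio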
[2] = probe aDKK1 binding to arrayed compounds – biochemical, biotinylated probe, 635/667 nm fluorescence, primary screen (AID 1099); details: small-molecule microarray, higher = more signal;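 also: score merges 667nm spot fluorescence with signal to noise across triplicate slides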
[3] = probe aCHRDL2 binding to arrayed compounds – biochemical, biotinylated probe, 635/667 nm fluorescence, primary screen (AID 1100); details: small-molecule microarray, higher = more signal
[4] = change in splice reporter luminescence, either direction, cell-based, HEK293, spliceosome inhibition project, primary screen (AID 1101); details: HEK293 splicing luciferase reporter, 24 h, higher = more signal, called active from +8 up or from −8 down;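 also: HEK293 cells carrying a splicing-competent luciferase reporter gene; test concentration not given here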
[5] = molecular target: Fibroblast growth factor 10 (Homo sapiens) (UniProt O15520); assay: compounds binding fibroblast growth factor 10 – biochemical, small-molecule microarray, 635 nm fluorescence, primary screen (AID 1102); details: FGF10 binding, fluorescence 635 nm, higher = more signal
Fibroblast growth factor 10 (Homo sapiens), sequence (O15520 whole entry, looked up): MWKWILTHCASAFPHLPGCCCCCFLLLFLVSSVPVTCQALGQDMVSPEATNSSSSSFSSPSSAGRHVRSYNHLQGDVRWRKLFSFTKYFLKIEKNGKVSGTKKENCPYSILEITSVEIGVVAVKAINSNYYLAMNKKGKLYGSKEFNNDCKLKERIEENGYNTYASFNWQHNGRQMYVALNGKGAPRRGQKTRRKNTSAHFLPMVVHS

[6] = test system: glycogen synthase kinase-3 (GSK3A per assay name; protocol says GSK3B); assay: compounds binding glycogen synthase kinase-3 – biochemical, small-molecule microarray, 635 nm fluorescence, GSK3A, primary screen (AID 1103); details: fluorescence 635 nm, higher = more signal; also: the record names both GSK3A and GSK3B
[7] = molecular target: Epidermal growth factor receptor (Homo sapiens) (UniProt P00533); assay: compounds binding epidermal growth factor receptor – biochemical, small-molecule microarray, 635 nm fluorescence, primary screen (AID 1104); details: EGFR binding, higher = more signal;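 also: score merges 667 nm emission intensity with spot signal to noise over triplicate slides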
Epidermal growth factor receptor (Homo sapiens), sequence (P00533 whole entry, looked up): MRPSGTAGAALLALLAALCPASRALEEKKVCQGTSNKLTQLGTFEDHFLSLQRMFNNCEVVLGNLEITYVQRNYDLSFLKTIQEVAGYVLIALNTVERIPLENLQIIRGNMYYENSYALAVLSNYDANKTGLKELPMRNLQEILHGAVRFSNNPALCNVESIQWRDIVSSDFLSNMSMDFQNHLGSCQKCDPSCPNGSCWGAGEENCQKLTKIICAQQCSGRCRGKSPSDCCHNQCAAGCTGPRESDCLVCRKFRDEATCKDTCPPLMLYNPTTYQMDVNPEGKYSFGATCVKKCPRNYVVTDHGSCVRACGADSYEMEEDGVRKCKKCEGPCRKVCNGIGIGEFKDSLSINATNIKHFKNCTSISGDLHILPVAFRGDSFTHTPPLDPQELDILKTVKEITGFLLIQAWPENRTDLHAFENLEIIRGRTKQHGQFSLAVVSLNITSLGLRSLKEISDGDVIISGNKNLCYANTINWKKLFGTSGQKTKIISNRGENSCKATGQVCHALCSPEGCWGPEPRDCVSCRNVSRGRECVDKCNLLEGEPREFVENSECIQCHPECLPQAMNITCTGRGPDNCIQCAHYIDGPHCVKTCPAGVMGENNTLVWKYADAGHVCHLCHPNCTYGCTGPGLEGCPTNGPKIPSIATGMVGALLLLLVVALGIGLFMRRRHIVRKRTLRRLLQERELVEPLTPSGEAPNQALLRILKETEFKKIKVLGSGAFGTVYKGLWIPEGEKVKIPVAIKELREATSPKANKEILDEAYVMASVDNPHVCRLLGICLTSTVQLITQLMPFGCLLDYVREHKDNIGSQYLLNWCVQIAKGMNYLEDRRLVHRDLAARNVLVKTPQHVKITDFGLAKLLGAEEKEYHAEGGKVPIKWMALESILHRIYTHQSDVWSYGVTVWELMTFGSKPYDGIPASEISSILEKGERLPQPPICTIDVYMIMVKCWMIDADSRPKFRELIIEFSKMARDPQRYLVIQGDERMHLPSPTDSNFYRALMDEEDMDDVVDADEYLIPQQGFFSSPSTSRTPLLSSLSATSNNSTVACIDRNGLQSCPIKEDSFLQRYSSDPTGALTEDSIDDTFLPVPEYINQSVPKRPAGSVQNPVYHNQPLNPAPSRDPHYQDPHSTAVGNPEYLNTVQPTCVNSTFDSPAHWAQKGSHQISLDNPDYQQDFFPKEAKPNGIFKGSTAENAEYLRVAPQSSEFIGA

[8] = molecular target: Follistatin-related protein 3 (Homo sapiens) (UniProt O95633); assay: compounds binding follistatin-related protein 3 – biochemical, small-molecule microarray, 635 nm fluorescence, primary screen (AID 1105); details: FSTL3 binding, higher = more signal;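 also: score merges emission near 667 nm and signal to noise per printed spot across three slides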
Follistatin-related protein 3 (Homo sapiens), sequence (O95633 whole entry, looked up): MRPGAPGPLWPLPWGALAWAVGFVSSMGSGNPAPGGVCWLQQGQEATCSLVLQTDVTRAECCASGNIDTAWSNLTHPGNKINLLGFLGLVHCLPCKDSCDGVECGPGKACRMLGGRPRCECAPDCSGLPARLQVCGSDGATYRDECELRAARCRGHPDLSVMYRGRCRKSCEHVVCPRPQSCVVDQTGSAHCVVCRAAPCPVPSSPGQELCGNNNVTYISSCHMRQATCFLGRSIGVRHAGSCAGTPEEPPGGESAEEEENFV

[9] = molecular target: Dickkopf-related protein 1 (Homo sapiens) (UniProt O94907); assay: small molecules binding DKK1 protein – biochemical, small-molecule microarray, 635 nm fluorescence scan, primary screen (AID 1106); details: higher = more signal;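 also: score merges emission near 667 nm with signal to noise over three replicate slides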
Dickkopf-related protein 1 (Homo sapiens), sequence (O94907 whole entry, looked up): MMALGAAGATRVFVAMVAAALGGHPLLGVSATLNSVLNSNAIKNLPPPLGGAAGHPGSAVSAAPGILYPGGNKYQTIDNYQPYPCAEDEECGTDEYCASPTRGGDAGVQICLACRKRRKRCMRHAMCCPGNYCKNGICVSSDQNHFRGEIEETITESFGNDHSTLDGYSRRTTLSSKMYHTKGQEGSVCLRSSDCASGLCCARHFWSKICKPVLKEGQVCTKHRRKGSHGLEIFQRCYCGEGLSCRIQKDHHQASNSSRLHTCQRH

[10] = test system: Inhibin beta A chain (activin A); assay: small molecules binding activin A – biochemical, small-molecule microarray, 635 nm fluorescence scan, primary screen (AID 1107); details: INHBA, higher = more signal;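 also: mouse activin A protein probed at 4.33 µg/mL on printed slides; score merges bound-protein fluorescence near 667 nm with spot signal-to-noise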
[11] = test system: Human papillomavirus type 1a protein E7 (residues 44-93); assay: small molecules binding HPV E7 44-93 – biochemical, small-molecule microarray, residues 44-93, 635 nm fluorescence, primary screen (AID 1108); details: fluorescence 635 nm, higher = more signal;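 also: E7 fragment applied at 1 µg/mL in TBST for 1 h at 4 C; score combines spot fluorescence with its signal to noise ratio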
[12] = hepatitis C replication reporter changes, two-sided – Huh7 cells, luciferase reporter, HCV replication inhibitor project, primary screen (AID 1109); details: Huh7 HCV replicon luciferase reporter, 48 h; higher = more signal;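 also: huh7 hepatoma cells harbouring a luciferase neomycin HCV replicon reporter; luciferase luminescence as measure of HCV replicon replication; test concentration not given here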
[13] = molecular target: Left-right determination factor 2 (Homo sapiens) (UniProt O00292); assay: small molecules binding LEFTY2 protein – biochemical, small-molecule microarray, 635 nm fluorescence scan, primary screen (AID 1110); details: higher = more signal
Left-right determination factor 2 (Homo sapiens), sequence (O00292 whole entry, looked up): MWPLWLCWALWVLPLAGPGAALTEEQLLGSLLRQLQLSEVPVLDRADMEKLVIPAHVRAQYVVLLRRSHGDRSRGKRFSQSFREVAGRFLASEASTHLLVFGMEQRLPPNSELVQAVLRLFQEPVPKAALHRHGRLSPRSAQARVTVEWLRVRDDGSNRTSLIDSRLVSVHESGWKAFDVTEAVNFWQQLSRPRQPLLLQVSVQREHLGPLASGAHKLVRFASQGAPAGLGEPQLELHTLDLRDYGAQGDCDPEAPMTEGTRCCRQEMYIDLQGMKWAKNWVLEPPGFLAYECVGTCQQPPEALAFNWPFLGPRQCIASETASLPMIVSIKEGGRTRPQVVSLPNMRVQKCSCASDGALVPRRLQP

[14] = molecular target: Calmodulin-1 (Homo sapiens) (UniProt P0DP23); assay: small molecules binding calmodulin-1 with EGTA – biochemical, small-molecule microarray, Cy5-labelled CALM1, profiling panel (AID 1111); details: Cy5-CALM1 binding fluorescence, higher = more signal;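 also: labelled calmodulin applied in Tris saline Tween buffer holding calcium plus EGTA and DTT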
[15] = molecular target: Calmodulin-1 (Homo sapiens) (UniProt P0DP23); assay: small molecules binding Ca-loaded calmodulin-1 – biochemical, small-molecule microarray, Cy5-labelled CALM1, plus calcium, artefact control for SMM control-protein annotation, profiling panel (AID 1112); details: Cy5-CALM1 binding fluorescence, higher = more signal;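 also: score merges spot fluorescence with signal to noise from triplicate slides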
[16] = probe aWnt5a binding to arrayed compounds – biochemical, biotinylated probe, 635/667 nm fluorescence, primary screen (AID 1113); details: small-molecule microarray, higher = more signal;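 also: score merges 667 nm fluorescence intensity with signal-to-noise per printed feature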
[17] = probe aShh binding to arrayed compounds – biochemical, biotinylated probe, 635/667 nm fluorescence, primary screen (AID 1114); details: small-molecule microarray, higher = more signal;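 also: probe is biotin-labelled aShh protein from a stem cell growth factor screen; measures binding of labelled protein to compounds printed on the slide; score merges feature fluorescence at 667 nm with signal-to-noise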
[18] = probe aNog binding to arrayed compounds – biochemical, biotinylated probe, 635/667 nm fluorescence, primary screen (AID 1115); details: small-molecule microarray, higher = more signal;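 also: probe is biotinylated aNog protein used at 0.15 µg/mL for 1 h at 4 C; z-score combines 667 nm fluorescence of each spot with its signal to noise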
[19] = molecular target: Torsin-1A-interacting protein 1 (Homo sapiens) (UniProt Q5JTV8); assay: compound microarray binding of lysate hLAP1 – cell lysate, small-molecule microarray, COS7 lysate, 635/667 nm fluorescence, primary screen (AID 1116); details: 635 nm fluorescence, higher = more signal
Torsin-1A-interacting protein 1 (Homo sapiens), sequence (Q5JTV8 whole entry, looked up): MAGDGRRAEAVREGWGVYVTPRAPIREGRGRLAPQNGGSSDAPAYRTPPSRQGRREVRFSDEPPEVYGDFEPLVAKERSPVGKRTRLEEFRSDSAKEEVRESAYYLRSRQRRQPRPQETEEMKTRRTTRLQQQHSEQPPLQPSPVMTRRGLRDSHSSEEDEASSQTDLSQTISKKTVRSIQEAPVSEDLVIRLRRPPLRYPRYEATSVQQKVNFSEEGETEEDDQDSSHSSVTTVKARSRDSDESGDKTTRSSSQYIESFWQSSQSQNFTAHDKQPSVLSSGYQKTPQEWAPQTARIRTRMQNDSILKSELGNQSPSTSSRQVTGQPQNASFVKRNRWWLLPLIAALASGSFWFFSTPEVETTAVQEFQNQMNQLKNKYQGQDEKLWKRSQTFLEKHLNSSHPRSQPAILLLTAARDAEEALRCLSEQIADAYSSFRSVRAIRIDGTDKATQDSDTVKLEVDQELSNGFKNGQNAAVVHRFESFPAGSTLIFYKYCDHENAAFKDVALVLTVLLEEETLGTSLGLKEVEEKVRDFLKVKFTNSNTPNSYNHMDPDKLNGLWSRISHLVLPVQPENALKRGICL

[20] = molecular target: Alpha-bungarotoxin (Bungarus multicinctus) (UniProt P60615); assay: compounds binding labelled alpha-BTX control protein – biochemical, small-molecule microarray, Alexa647 label, 635/667 nm fluorescence, artefact control for SMM control protein annotation, profiling panel (AID 1117); details: alpha-BTX-A647 binding fluorescence, higher = more signal
Alpha-bungarotoxin (Bungarus multicinctus), sequence (P60615 whole entry, looked up): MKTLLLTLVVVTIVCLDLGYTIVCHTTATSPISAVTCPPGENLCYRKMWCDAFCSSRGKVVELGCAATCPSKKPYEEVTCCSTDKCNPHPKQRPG

Row | SMILES | composite z-score [1] | composite z-score [2] | composite z-score [3] | z-score [4] | composite z-score [5] | composite z-score [6] | composite z-score [7] | composite z-score [8] | composite z-score [9] | composite z-score [10] | composite z-score [11] | z-score [12] | composite z-score [13] | composite z-score [14] | composite z-score [15] | composite z-score [16] | composite z-score [17] | composite z-score [18] | composite z-score [19] | composite z-score [20]
1 | C=C(CCCC)/C(=C/C[C@@H](OC(=O)c1ccncc1)c1ccc(OCCO)cc1)c1cnc2ccccc2c1 | 0.711 | 0.358 | 0.686 | -1.18 (inactive) | 1.24 | 0.633 | 1.15 | 1.53 | 1.68 | 1.8 | 0.602 | -1.3 | 0.737 | 0.0142 | -0.184 | -0.096 | 0.164 | 0.168 | -0.0621 | 3.3
2 | CCN(CC)c1ccc(N2CC=CC34O[C@@H]5C=CCOC(=O)[C@@H]5[C@H]3C(=O)N(C(C)CO)[C@@H]4C2=O)cc1 (stereo not given in full) | -0.928 | 0.0831 | 0.495 | -0.405 (inactive) | -0.749 | -2.21 | -1.5 | -1.5 | -1.01 | 0.509 | -1.09 | -0.533 | -1.21 | -1.1 | -0.201 | -0.154 | -0.153 | 0.166 | -0.438 | 0.0517
3 | COCCOC(=O)N1C(=O)[C@@]2(c3cc(C#CCCO)ccc31)[C@H](c1ccccc1OCCO)N1[C@H](c3ccccc3)[C@H](c3ccccc3)OC(=O)[C@H]1[C@@H]2C(=O)NC[C@H](O)c1ccccc1 | 1.34 | 0.704 | 0.416 | -0.428 (inactive) | 1.16 | 1.22 | 0.2 | 1.35 | 0.74 | 0.274 | 0.722 | -1.53 | 0.449 | 1.11 | 0.678 | -0.0512 | 0.275 | 0.482 | 1.38 | 1.89
4 | CC(C)[C@@H](C(=O)O)n1cc(-c2ccccn2)nn1 | -0.0369 | 0.98 | 0.33 | -0.015 (inactive) | 0.0739 | 0.428 | 0.278 | 0.0231 | 0.418 | 0.805 | 0.465 | -0.187 | 0.249 | 0.51 | 0.556 | -0.0216 | 0.0039 | -0.195 | 0.539 | 0.703
5 | COC(=O)C1=CC(c2ccc(CO)cc2)=CC(C2CC2)N(C)C=C1C(=O)OC (stereo not given) | 1.97 | 0.341 | 0.542 | -1.93 (inactive) | 0.17 | -0.373 | -0.125 | -0.172 | 0.466 | 0.606 | -0.139 | -0.748 | -0.246 | 1.52 | 0.454 | -0.0179 | 0.111 | 0.407 | 2.82 | 3.09
